Measured values taken from PubChem BioAssay (EPA / NIEHS).
Activity calls are given as the source filed them. How the source made its calls: active means hit-call score of the fitted dose curve at least 0.9, where 1 is the maximum; inactive means score below 0.9.

How the values were obtained:
[1] = read-out: Thrombomodulin, THBD (gene 7056); assay: BSK_CASM3C_Thrombomodulin: BioMAP Diversity Plus: CASM3C Assay for Thrombomodulin Biomarker Activity (AID 2283051); conditions: primary human coronary artery smooth muscle cells; actives raise or lower the signal;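 further: thrombomodulin protein level measured by ELISA 24 h after dosing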
[2] = read-out: Tissue Factor, F3 (gene 2152); assay: BSK_CASM3C_TissueFactor: BioMAP Diversity Plus: CASM3C Assay for Tissue Factor Biomarker Activity (AID 2283052); conditions: primary human coronary artery smooth muscle cells; actives raise or lower the signal;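 further: cell surface tissue factor protein level read by ELISA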
[3] = read-out: Interferon-gamma inducible Protein 10 (IP10), CXCL10 (gene 3627); assay: BSK_hDFCGF_IP10: BioMAP Diversity Plus: hDFCGF Assay for Interferon-gamma inducible Protein 10 (IP10) Biomarker Activity (AID 2283053); conditions: primary human foreskin fibroblasts; actives raise or lower the signal
How it was run: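 Human foreskin fibroblast primary cells (hDFCGF system) were dosed with chemical and assayed at 24 h; IP-10 measured by ELISA. Activity fitted bidirectionally relative to DMSO negative control as baseline.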

[4] = read-out: Urokinase-type plasminogen activator receptor (uPAR), PLAUR (gene 5329); assay: BSK_CASM3C_uPAR: BioMAP Diversity Plus: CASM3C Assay for Urokinase-type plasminogen activator receptor (uPAR) Biomarker Activity (AID 2283054); conditions: primary human coronary artery smooth muscle cells; actives raise or lower the signal;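 further: cell-surface uPAR protein level quantified by ELISA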
[5] = read-out: Collagen III, COL3A1 (gene 1281); assay: BSK_hDFCGF_CollagenIII: BioMAP Diversity Plus: hDFCGF Assay for Collagen III Biomarker Activity (AID 2283056); conditions: primary human foreskin fibroblasts; actives raise or lower the signal
How it was run: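 Human foreskin fibroblast primary cultures sampled 24 h after dosing; Collagen III quantified by ELISA. Signal fitted bidirectionally against DMSO baseline.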

[6] = read-out: Epidermal growth factor receptor (EGFR), EGFR (gene 1956); assay: BSK_hDFCGF_EGFR: BioMAP Diversity Plus: hDFCGF Assay for Epidermal growth factor receptor (EGFR) Biomarker Activity (AID 2283057); conditions: primary human foreskin fibroblasts; actives raise or lower the signal
How it was run: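 Primary human foreskin fibroblasts were exposed to compound for 24 h, after which cell-surface EGFR was quantified by ELISA. Activity was fitted bidirectionally against the DMSO negative control as baseline.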

[7] = read-out: Interleukin-8 (IL8), CXCL8 (gene 3576); assay: BSK_hDFCGF_IL8: BioMAP Diversity Plus: hDFCGF Assay for Interleukin-8 (IL8) Biomarker Activity (AID 2283058); conditions: primary human foreskin fibroblasts; actives raise or lower the signal
How it was run: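 Primary human foreskin fibroblasts (hDFCGF system) dosed with chemical; IL-8 measured by ELISA 24 hours later. Bidirectional curve fitting relative to DMSO baseline; cytotoxicity tracked in parallel cultures by SRB total protein staining.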

[8] = BSK_hDFCGF_Proliferation: Cell Proliferation Assessment in the BioMAP Diversity Plus: hDFCGF Assay (AID 2283059); conditions: primary human foreskin fibroblasts;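 further: curves fitted for both rise and fall of signal versus DMSO baseline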
How it was run: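 Steps: dose primary human dermal fibroblasts (foreskin); […] fix in 10% TCA; stain with 0.1% SRB; read 560 nm; fit gain or loss of signal against DMSO.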

[9] = read-out: Macrophage colony-stimulating factor (MCSF), CSF1 (gene 1435); assay: BSK_hDFCGF_MCSF: BioMAP Diversity Plus: hDFCGF Assay for Macrophage colony-stimulating factor (MCSF) Biomarker Activity (AID 2283060); conditions: primary human foreskin fibroblasts; actives raise or lower the signal
How it was run: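 Human foreskin fibroblast primary cultures; M-CSF measured by ELISA 24 hours after chemical dosing. Bidirectional fitting relative to DMSO, with overt cytotoxicity tracked by parallel SRB total-protein staining (0.1% SRB, 10% TCA fixation, 560 nm).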

[10] = BSK_hDFCGF_SRB: Viability Assessment in the BioMAP Diversity Plus: hDFCGF Assay (AID 2283061); conditions: primary human foreskin fibroblasts;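 further: cells exposed to compound for 24 h before the read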
How it was run: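 Human foreskin fibroblasts in 96-well plates were treated 24 h. Total protein was measured by 0.1% SRB staining after 10% TCA fixation, read at 560 nm. Data were fitted bidirectionally against DMSO.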

[11] = read-out: TIMP metallopeptidase inhibitor 1 (TIMP1), TIMP1 (gene 7076); assay: BSK_hDFCGF_TIMP1: BioMAP Diversity Plus: hDFCGF Assay for TIMP metallopeptidase inhibitor 1 (TIMP1) Biomarker Activity (AID 2283062); conditions: primary human foreskin fibroblasts; actives raise or lower the signal
How it was run: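 Human foreskin fibroblast primary cultures dosed for 24 h; secreted/surface TIMP-1 quantified by ELISA. Bidirectional curve fitting against DMSO baseline; cytotoxicity tracked in parallel cultures by SRB total-protein staining.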

[12] = read-out: Monokine induced gamma interferon (MIG), CXCL9 (gene 4283); assay: BSK_hDFCGF_MIG: BioMAP Diversity Plus: hDFCGF Assay for Monokine induced gamma interferon (MIG) Biomarker Activity (AID 2283063); conditions: primary human foreskin fibroblasts; actives raise or lower the signal
How it was run: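 MIG/CXCL9 measured by ELISA 24 h after dosing primary human skin fibroblasts. Activity fitted in both directions against DMSO controls. Cytotoxicity was checked in parallel cultures by SRB staining read at 560 nm.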

[13] = read-out: Matrix Metallopeptidase 1 (MMP1), MMP1 (gene 4312); assay: BSK_hDFCGF_MMP1: BioMAP Diversity Plus: hDFCGF Assay for Matrix Metallopeptidase 1 (MMP1) Biomarker Activity (AID 2283064); conditions: primary human foreskin fibroblasts; actives raise or lower the signal
How it was run: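 hDFCGF primary fibroblasts (human foreskin); chemical added; 24 h; MMP1 by ELISA; bidirectional fit vs DMSO.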

[14] = read-out: Vascular cell adhesion molecule 1 (VCAM1), VCAM1 (gene 7412); assay: BSK_hDFCGF_VCAM1: BioMAP Diversity Plus: hDFCGF Assay for Vascular cell adhesion molecule 1 (VCAM1) Biomarker Activity (AID 2283065); conditions: primary human foreskin fibroblasts; actives raise or lower the signal;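 on AC50: VCAM-1 protein level quantified by ELISA after 24 h chemical exposure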
How it was run: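 Human foreskin fibroblast primary cells dosed with chemical, VCAM-1 measured by ELISA at 24 h. Bidirectional curve fitting relative to DMSO as negative control/baseline.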

[15] = read-out: Plasminogen activator inhibitor-1 (PAI1), SERPINE1 (gene 5054); assay: BSK_hDFCGF_PAI1: BioMAP Diversity Plus: hDFCGF Assay for Plasminogen activator inhibitor-1 (PAI1) Biomarker Activity (AID 2283066); conditions: primary human foreskin fibroblasts; actives raise or lower the signal
How it was run: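 Human foreskin fibroblasts in the hDFCGF system were dosed with compound for 24 h; PAI-1 was quantified by ELISA. Bidirectional curve fitting used DMSO as negative control and baseline.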

[16] = read-out: Intercellular Adhesion Molecule 1 (ICAM1), ICAM1 (gene 3383); assay: BSK_KF3CT_ICAM1: BioMAP Diversity Plus: KF3CT Assay for Intercellular Adhesion Molecule 1 (ICAM1) Biomarker Activity (AID 2283067); conditions: primary human keratinocytes with fibroblasts; actives raise or lower the signal
How it was run: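 Human keratinocyte–foreskin fibroblast co-culture was treated for 24 h. Cell-surface ICAM-1 was quantified by ELISA, fitted bidirectionally relative to DMSO. Cytotoxicity was checked in parallel cultures by SRB total-protein staining.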

[17] = read-out: Interferon-gamma inducible Protein 10 (IP10), CXCL10 (gene 3627); assay: BSK_KF3CT_IP10: BioMAP Diversity Plus: KF3CT Assay for Interferon-gamma inducible Protein 10 (IP10) Biomarker Activity (AID 2283068); conditions: primary human keratinocytes with fibroblasts; actives raise or lower the signal
How it was run: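 KF3CT co-culture (keratinocytes + foreskin fibroblasts), 24 h compound, IP-10 by ELISA; bidirectional fit vs DMSO baseline.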

[18] = BSK_KF3CT_SRB: Viability Assessment in the BioMAP Diversity Plus: KF3CT Assay (AID 2283069); conditions: primary human keratinocytes with fibroblasts;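 further: total protein by sulforhodamine B staining as a cytotoxicity measure; read 24 h after compound addition; fitted for both signal gain and loss against DMSO baseline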
How it was run: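 Keratinocytes co-cultured with foreskin fibroblasts (human primary); chemical added, 24 h; fix 10% TCA, stain 0.1% SRB, A560. Bidirectional fit vs DMSO.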

[19] = read-out: Interleukin-1 alpha (IL1a), IL1A (gene 3552); assay: BSK_KF3CT_IL1a: BioMAP Diversity Plus: KF3CT Assay for Interleukin-1 alpha (IL1a) Biomarker Activity (AID 2283070); conditions: primary human keratinocytes with fibroblasts; actives raise or lower the signal
How it was run: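 Chemicals were dosed onto co-cultured human keratinocytes and foreskin fibroblasts, IL-1a was quantified by ELISA at 24 h, and activity was fitted in both directions relative to DMSO controls.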

[20] = read-out: Vascular cell adhesion molecule 1 (VCAM1), VCAM1 (gene 7412); assay: BSK_CASM3C_VCAM1: BioMAP Diversity Plus: CASM3C Assay for Vascular cell adhesion molecule 1 (VCAM1) Biomarker Activity (AID 2283055); conditions: primary human coronary artery smooth muscle cells; actives raise or lower the signal;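 further: VCAM-1 protein level quantified by ELISA on the cells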

Measured: AC50

CCCCCCCC[Si](OCC)(OCC)OCC
active: [5] 20 µM | [8] 28.3 µM | [17] 37.5 µM
not listed: [20]
inactive: all other assays above

CCCCCCCCCCCC[N+](C)(C)C
active: [2] 4.09 µM | [3] 22.2 µM | [4] 19.9 µM | [20] 32.9 µM | [7] 29.9 µM | [8] 8.97 µM | [9] 11.9 µM | [10] 18.4 µM | [12] 30.6 µM | [13] 4.94 µM | [14] 15.4 µM | [17] 36 µM | [18] 33.9 µM | [19] 32.5 µM
inactive: [1] | [6] | [11] | [16]

O=C(Nc1ccc(Cl)cc1)Nc1ccc(Cl)c(Cl)c1
inactive: [1] | [20] | [7] | [11] | [16] | [17] | [18] | [19]
active: [2] 9.41 µM | [3] 0.148 µM | [4] 9.76 µM | [6] 1 µM | [8] 0.477 µM | [9] 0.284 µM | [10] 0.138 µM | [12] 0.148 µM | [13] 0.242 µM | [14] 0.47 µM

O=C(O)Cc1cc(I)c(Oc2ccc(O)c(I)c2)c(I)c1
active: [8] 13.7 µM | [10] 20.2 µM | [13] 19.4 µM | [15] 10.4 µM | [17] 26.8 µM | [18] 25.5 µM
not listed: [5]
inactive: all other assays above

O=C=NCCCCCCN=C=O
not listed: [3]
inactive: all other assays above

O=C1O[C@H]([C@@H](O)CO)C(O)=C1O
not listed: [15]
inactive: all other assays above

Cc1cn([C@H]2C[C@H](N=[N+]=[N-])[C@@H](CO)O2)c(=O)[nH]c1=O
not listed: [6]
inactive: all other assays above

OCCO
active: [8] 20.1 µM
not listed: [15]
inactive: all other assays above

O=C1c2ccccc2C(=O)N1CCc1noc(-c2ccc(CN3CCCCCC3)s2)n1
inactive: all assays above

Cc1cc(F)ccc1-c1cc(N2CC[C@@H](O)[C@H]2CO)ncc1N(C)C(=O)C(C)(C)c1cc(C(F)(F)F)cc(C(F)(F)F)c1
inactive: [1] | [6]
active: [2] 22 µM | [3] 14.9 µM | [4] 31.1 µM | [20] 25.4 µM | [7] 18.4 µM | [8] 10.9 µM | [9] 11.1 µM | [10] 15.7 µM | [11] 12.4 µM | [12] 15.8 µM | [13] 16.7 µM | [14] 12.6 µM | [16] 26.3 µM | [17] 13.2 µM | [18] 13.5 µM | [19] 15 µM

CN(C)c1ccc(C(=C2C=CC(=[N+](C)C)C=C2)c2ccc(N(C)C)cc2)cc1
inactive: [1] | [6]
active: [2] 1.49 µM | [3] 4.07 µM | [4] 1.54 µM | [20] 8.39 µM | [5] 0.148 µM | [7] 6.66 µM | [8] 1.39 µM | [9] 1.77 µM | [10] 2 µM | [11] 1.95 µM | [12] 5.26 µM | [13] 5.45 µM | [14] 3.25 µM | [15] 1.54 µM | [16] 10.8 µM | [17] 8.28 µM | [18] 5.24 µM | [19] 2.54 µM
